Inconclusive results are not listed. The source made the active and inactive calls. Rule for the calls: active = hit-call score of the fitted dose curve at least 0.9, where 1 is the maximum; inconclusive = response in the unintended direction; inactive = score below 0.9.
Assay: ATG_M_06_TRANS: Attagene TRANS-FACTORIAL HepG2 Assay for M06 Transcription Factor (Internal Marker) (AID 2282983)
Details: HepG2 Attagene TRANS M06 internal marker reporter
Procedure: ATG_TRANS is a cell-based, multiplexed-readout assay that uses HepG2, a human liver cell line, with measurements taken at 24 hours after chemical dosing in a 24-well plate.ATG_M_06_TRANS is one of 30 assay component(s) measured or calculated from the ATG_TRANS assay. It is designed to make measurements of mRNA induction, a form of inducible reporter, as detected with fluorescence intensity signals by Reverse transcription polymerase chain reaction (RT-PCR) and Capillary electrophoresis technology.Data from the assay component ATG_M_06_TRANS was analyzed into 1 assay endpoint. This assay endpoint, ATG_M_06_TRANS, was analyzed in the positive analysis fitting direction relative to DMSO as the negative control and baseline of activity. Using a type of inducible reporter, measures of mRNA for gain-of-signal activity can be used to understand the background control at the transcription factor-level as they relate to the gene . Furthermore, this assay endpoint can be referred to as a secondary readout, because this assay has produced multiple assay endpoints where this one serves a background control function. To generalize the intended target to other relatable targets, this assay endpoint is annotated to the background measurement intended target family, where the subfamily is internal marker.
Human liver HepG2 cells are transiently transfected with multiple reporter transcription units (MRTUs) in 6-well plates using FuGene 6 reagent (Roche; 3 ml FuGene/1 mg DNA). The MRTU constructs are regulated by a cis-regulating element (promoter). […] A major difference between the CIS and TRANS system is that in CIS activities of endogenous TFs are measured, whereas the TRANS assay evaluates changes in activities of exogenous, chimeric NR-Gal4 proteins. […] At the end of 24 hour incubation, total RNA was isolated using TriZol reagent (Invitrogen). The isolated RNA is then reverse-transcribed using oligo(dT) primer and Mo-MLV reverse transcriptase (Invitrogen) with DNAse I (Ambion) treatment for 30 min. The one-tenth of the produced cDNA was amplified by PCR using Taq DNA polymerase (Invitrogen) and two reporter sequence-specific primers. The PCR products were fluorescently labeled by primer extension with 6-arboxyfluorescein (6-FAM) 5'-labeled reporter sequence-specific primer (2 min at 95 C, 20 s at 68 C and 10 min at 72 C) and these products were digested with 5U of HpaI (New England Biolabs) for 2h at 37 C. The fragments were purified using Qiaquick PCR columns (Qiagen), analyzed on an ABI 3130xL genetic analyzer (Applied Biosystems) with peak positions identified by using a set of X-rhodamine (ROX)-labeled MapMarker1000 molecular weight standards (BioVentures). The raw capillary electrophoresis data was processed using Attagraph software (Attagene).

outcome, inactive:
O=C1NC2NC(=O)NC2N1 (stereo not given)
Cc1[nH]c(=O)c(C#N)cc1-c1ccncc1
COc1cccc(OC)c1O
O=C(Nc1ccc([N+](=O)[O-])cc1)Nc1ccc([N+](=O)[O-])cc1 (tested in a mixture with another compound)
Cc1ccc(S(N)(=O)=O)cc1
CCC1(C)NC(=O)NC1=O (stereo not given)
C=C(C)C(=O)OCC(CC)(COC(=O)C(=C)C)COC(=O)C(=C)C
CCOC(=O)C1OC1c1ccccc1 (stereo not given)
CCOC(=O)[C@@H](C)Oc1ccc(Oc2nc3ccc(Cl)cc3o2)cc1
CC(C)(N=C=O)c1cccc(C(C)(C)N=C=O)c1
CC=Cc1ccc(OCC)c(O)c1
CCCCC(CC)COC(=O)c1ccc(O)cc1 (stereo not given)
CC1(C)CCC[C@]2(C)[C@H]3CCO[C@]3(C)CC[C@@H]12
CCCCN(CCCC)C(=O)N(CCCC)CCCC
O=C1OC[C@H](Cc2cccc(O)c2)[C@H]1Cc1cccc(O)c1
Cc1ncc[nH]1
Cc1ccc(N)c(S(=O)(=O)O)c1
C=CC(C)C#N (stereo not given)
COC(=O)c1ccc([N+](=O)[O-])cc1
CCC(Cl)C(Cl)C(Cl)CC(Cl)C(Cl)C(C)Cl (stereo not given)
OCc1cccc(Oc2ccccc2)c1
CCCC(=O)OCCc1ccccc1
O=C1CCCC=CCCCCCCCCCC1
CN(C)CCOC(C)(c1ccccc1)c1ccccn1 (stereo not given)
CC1CCC(C(C)C)C(O)C1 (stereo not given)
CC1=CC[C@@]23C[C@@H]1C(C)(C)[C@@H]2CC[C@H]3C
CC1(C)C2=CCCC(C)(C)[C@]23CC[C@H]1C3
COC(=O)Nc1ccc(Cl)c(Cl)c1
CC(CN=Cc1ccccc1O)N=Cc1ccccc1O (stereo not given)
Nc1ccc(Cl)c([N+](=O)[O-])c1
CCN(CCC#N)c1ccc(N=Nc2ccc([N+](=O)[O-])cc2)cc1
c1ccc(CN(Cc2ccccc2)Cc2ccccc2)cc1
O=C(O)CCCCCCCCC(=O)O
O=C(Nc1ccc2c(O)c(N=Nc3ccc(N=Nc4ccc(S(=O)(=O)O)cc4)cc3)c(S(=O)(=O)O)cc2c1)c1ccccc1
CCCOC(=O)c1c(Cl)c(Cl)c(Cl)c(Cl)c1C(=O)OCCC
CCCCCCCCCCCC(=O)OC[C@@H](O)[C@H]1OC[C@H](O)[C@H]1O
COc1ccc(CCN2CCC(Nc3nc4ccccc4n3Cc3ccc(F)cc3)CC2)cc1
C=CCCC(=O)/C=C/C1C(C)=CCCC1(C)C (stereo not given)
O=CCc1ccccc1
Nc1c(Cl)cc(Cl)cc1[N+](=O)[O-]

— PubChem BioAssay (EPA / NIEHS)
